A selection: hits, their analogues and other compounds. The true share with any hit is near 4.1%.
697 NFkB inh: lowers PMA/ionomycin-induced NF-kB signal in 697 B cells | 697 B-cell NF-kB luciferase reporter, 16 h | inhibition, % at 4 µM | actives 0.33% (n = 330,000) | AID 435022; in the data active = inhibition above about 35%
KLF5 inh: inhibitors of KLF5 expression | DLD-1 KLF5 promoter-luciferase reporter, luminescence | actives 0.23% (n = 290,000) | inhibition, % at 5 µM;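 active = inhibition above a per-plate limit of that plate's mean compound inhibition plus 3 SD, cut at about 60% in these data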;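 note: higher means less KLF5 promoter-driven luciferase light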
Mdm2 MdmX PPI: inhibitors of human Mdm2/MdmX interaction. O15151+Q00987. SaOS-2 split-luciferase Mdm2/MdmX complementation, luminescence. inhibition, % at 8 µM. actives 3% (n = 330,000);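 active = inhibition of at least 50% at 8 µM in the primary screen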
Target sequence (O15151 whole entry, looked up): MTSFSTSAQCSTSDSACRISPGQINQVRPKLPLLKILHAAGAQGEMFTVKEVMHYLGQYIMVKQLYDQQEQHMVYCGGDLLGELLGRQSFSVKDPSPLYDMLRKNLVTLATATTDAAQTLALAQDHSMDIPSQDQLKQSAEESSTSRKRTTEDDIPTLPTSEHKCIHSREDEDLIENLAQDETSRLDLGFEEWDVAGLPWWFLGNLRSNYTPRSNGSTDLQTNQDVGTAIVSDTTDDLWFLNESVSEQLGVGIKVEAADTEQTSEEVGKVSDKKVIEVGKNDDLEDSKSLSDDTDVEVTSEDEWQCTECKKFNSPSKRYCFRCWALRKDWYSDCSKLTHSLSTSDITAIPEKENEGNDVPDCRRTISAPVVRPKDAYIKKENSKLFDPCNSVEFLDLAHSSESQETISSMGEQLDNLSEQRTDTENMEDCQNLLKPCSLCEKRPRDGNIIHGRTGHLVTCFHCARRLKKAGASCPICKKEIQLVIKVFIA
Target sequence (Q00987 whole entry, looked up): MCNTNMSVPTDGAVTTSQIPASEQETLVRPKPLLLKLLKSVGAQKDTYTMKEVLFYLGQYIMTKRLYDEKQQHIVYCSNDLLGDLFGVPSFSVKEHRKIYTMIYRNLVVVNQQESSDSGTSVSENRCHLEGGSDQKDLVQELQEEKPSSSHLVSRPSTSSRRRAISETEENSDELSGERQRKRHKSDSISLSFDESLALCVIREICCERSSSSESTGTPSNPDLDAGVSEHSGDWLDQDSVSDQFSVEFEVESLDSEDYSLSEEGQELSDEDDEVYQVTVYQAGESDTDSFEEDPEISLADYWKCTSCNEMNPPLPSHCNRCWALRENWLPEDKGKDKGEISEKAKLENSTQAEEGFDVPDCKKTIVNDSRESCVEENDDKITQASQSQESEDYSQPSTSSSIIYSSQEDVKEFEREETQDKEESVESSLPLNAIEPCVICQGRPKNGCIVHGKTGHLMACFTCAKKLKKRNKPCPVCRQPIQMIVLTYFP
Gli-Sufu block: Gli-Sufu pathway antagonism; Sufu-KO-LIGHT fibroblasts, Gli luciferase reporter luminescence; inhibition, % at 5 µM; actives 0.74% (n = 340,000); AID 588413;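 active = inhibition above about 55%, limit read from the data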
Jurkat NFkB inh: lowers PMA/ionomycin-induced NF-kB signal in Jurkat cells; PMA/ionomycin-induced NF-kB luciferase reporter, luminescence; inhibition, % at 4 µM; actives 0.53% (n = 330,000); in the data active = inhibition above about 50%
aSyn 5UTR inh: MLPCN primary screen, SNCA 5' untranslated region; alpha-synuclein 5'UTR reporter, inhibitor activity; inhibition, % (tested at 7.5 µM); actives 0.82% (n = 300,000); AID 1813; in the data active = inhibition above about 60%;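 note: H4 neuroglioblastoma cells stably carrying SNCA 5'UTR luciferase fusion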
Mdm2-MdmX conf: confirmation of human Mdm2/MdmX interaction inhibitors | inhibition, % at 8 µM | AID 489028 | actives 55% (n = 10,000) | shares compounds with Mdm2 MdmX PPI | Mdm2-MdmX binding, luminescent assay; in the data active = inhibition above about 40%
Full FLuc ctr: counter-screen for Mdm2/MdmX inhibitors: full-length luciferase; AID 504607; SaOS-2 full-length luciferase counterscreen, luminescence; shares compounds with Mdm2 MdmX PPI; actives 77% (n = 6,200); inhibition, % at 8 µM;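 active = mean inhibition at 8 µM reaching about 37%, which flags the compound as non-specific, limit read from the data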;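 note: p53-null SaOS-2 cells with luciferase driven by a doxycycline-inducible promoter; compound on cells about two nights before reading with doxycycline added after day one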
Of the large screens only hits and unclear results are named; the others gave an inactive call (follow-up assays come after a bar, where shown).

O=C1NC(=S)N/C1=C/c1ccc2c(c1)OCO2	Mdm2 MdmX PPI 80 | Mdm2-MdmX conf 50 | Full FLuc ctr 91
Cc1nn(-c2ccccc2)c(Cl)c1C(=O)N1CCN(c2ncnc3c2cnn3-c2ccccc2)CC1	Mdm2 MdmX PPI 97 | Mdm2-MdmX conf 88 | Full FLuc ctr 58
O=c1[nH]c(CSc2ncnc3sc(-c4ccccc4)cc23)nc2ccccc12	Mdm2 MdmX PPI 87 | Mdm2-MdmX conf inactive
CCOc1ccc(Nc2cc3n(c(=O)n2)CCc2cc(OC)c(OC)cc2-3)cc1	Mdm2 MdmX PPI 51 | Mdm2-MdmX conf inactive
COC(=O)/C=C/c1ccc(OC(=O)c2ccncc2)cc1	none
CN(C)S(=O)(=O)c1ccc(-c2csc(N/N=C/c3ccc(O)cc3)n2)cc1	Mdm2 MdmX PPI 100 | Mdm2-MdmX conf 83 | Full FLuc ctr 38
COc1ccc(C)cc1Nc1n[n+](-c2ccccc2)c(-c2ccc(OC)c(OC)c2OC)s1	none
O=C(Nc1nc2ccc(F)cc2s1)C1CCN(S(=O)(=O)c2cc([N+](=O)[O-])ccc2Cl)CC1	Mdm2 MdmX PPI 88 | Mdm2-MdmX conf 78 | Full FLuc ctr inactive
CN(C)S(=O)(=O)c1cccc(NC(=O)CSc2nc3c(cc2C#N)C(=O)CC(C)(C)C3)c1	Mdm2 MdmX PPI 57 | Mdm2-MdmX conf 51 | Full FLuc ctr 52
CCCN1CCN(C(=O)CCCn2c(C)c3cnn(-c4ccccc4)c(=O)c3c2C)CC1	none (no result: KLF5 inh)
COc1ccc(C2CC(c3ccc(C(F)(F)F)cc3)=NN2c2ccc(S(N)(=O)=O)cc2)cc1 (centres undefined)	Mdm2 MdmX PPI 93 (no result: KLF5 inh, Jurkat NFkB inh, aSyn 5UTR inh) | Mdm2-MdmX conf inactive
CCc1ccc(Nc2cc(=O)n(C3CCCCC3)c(=O)[nH]2)cc1	none
C/C(=N\NC(=O)c1cc(Br)ccc1O)c1ccccn1	Mdm2 MdmX PPI 57, Gli-Sufu block 66 | Mdm2-MdmX conf inactive | Full FLuc ctr 50
O=C(NC1CCN(Cc2ccccc2)CC1)c1ccccc1OCc1ccccc1Cl	none
CCn1c(SCC(=O)Nc2ccc(NC(C)=O)cc2)nc2c([nH]c3ccccc32)c1=O	Mdm2 MdmX PPI 52 | Mdm2-MdmX conf 44 | Full FLuc ctr 44
COc1ccccc1NC(=O)COC(=O)C1CC2CCCC(C1)C2=O (centres undefined)	none (no result: KLF5 inh, aSyn 5UTR inh)
CCC(C(=O)NCCc1ccc(OC)cc1OC)n1nc(C)n2c(cc3occc32)c1=O (centres undefined)	none
Cc1ccc2nc(NC(=O)C3CCN(S(=O)(=O)c4cc([N+](=O)[O-])ccc4Cl)CC3)sc2c1	Mdm2 MdmX PPI 67 | Mdm2-MdmX conf 67 | Full FLuc ctr 47
CCN(CC)S(=O)(=O)c1ccc2c(c1)oc(=O)n2CC(=O)NC1CCCCC1	none
CCOC(=O)c1ccc(Nc2sc(C(=O)c3cccc([N+](=O)[O-])c3)c(N)c2C#N)cc1	Mdm2 MdmX PPI 75 | Mdm2-MdmX conf 74 | Full FLuc ctr 44
O=C(c1cccc(Cl)c1)N1CCN(c2ncnc3c2cnn3-c2ccccc2)CC1	none
Nc1nc(SCc2ccc(Cl)cc2Cl)nc2nc3c(cc12)CCCC3	Mdm2 MdmX PPI 57 | Mdm2-MdmX conf inactive
COc1ccccc1CNC(=S)Nc1ccc2nc(N3CCN(C)CC3)cc(C)c2c1	Mdm2 MdmX PPI 54.2 | Mdm2-MdmX conf 50.0 | Full FLuc ctr 61.3
COc1ccc(Cn2c(/C=C/c3ccccc3)nc3ccccc32)cc1	none
CCN1CCN(CCNC(=O)c2ccc3nc(-c4cccc(C)c4)c(-c4cccc(C)c4)nc3c2)CC1	Mdm2 MdmX PPI 100.2 | Mdm2-MdmX conf 59.4 | Full FLuc ctr inactive
CS(=O)(=O)c1ccc(Cl)c(NC(=O)COC(=O)CCCN2C(=O)c3cccc4cccc(c34)C2=O)c1	none (no result: KLF5 inh)
O=C(CCn1cnc(-c2ccccc2)c1-c1ccccc1)N/N=C/c1ccccc1O	Mdm2 MdmX PPI 75.8 | Mdm2-MdmX conf 68.5 | Full FLuc ctr inactive
CN1CCN(C(c2ccc(Br)cc2)c2cc(Cl)c3cccnc3c2O)CC1 (centres undefined)	Mdm2 MdmX PPI 80.2, aSyn 5UTR inh 67.2 | Mdm2-MdmX conf 62.4 | Full FLuc ctr 47.7
Cc1cc(F)ccc1S(=O)(=O)N1CCCOC1CNC(=O)C(=O)NCc1ccncc1 (centres undefined)	none
CC(=NNC(=S)N1CC2CCC(CC2)C1)c1cnccn1	none (no result: 697 NFkB inh, KLF5 inh, Mdm2 MdmX PPI, Jurkat NFkB inh, aSyn 5UTR inh)
O=C(Nc1ccc(Cl)c(Cl)c1)Nc1cc(C(=O)N2CCOCC2)ccc1N1CCCCC1	none
Cc1ccc(NC(=O)CSc2nc3ccccc3c(=O)n2CCCN2CCCCC2)cc1C	Mdm2 MdmX PPI 75 | Mdm2-MdmX conf 40 | Full FLuc ctr 62
C/C(CC(=O)N1CCCC1)=N\NC(=O)c1cc2ccccc2cc1O	none
O=C(c1cccs1)N1CCC(c2nc3c(nnn3Cc3c(Cl)cccc3Cl)c(=O)[nH]2)CC1	none
CCOc1ccc(CN2CCN(Cc3cc4c(cc3Cl)OCO4)CC2CCO)cc1 (centres undefined)	none
C/C(=N\NC(=O)C1CCCN(S(=O)(=O)c2ccccc2)C1)c1ccncc1 (centres undefined)	none
O=C(COc1cc(F)ccc1[N+](=O)[O-])Nc1cccc(S(=O)(=O)NC2=NCCC2)c1	none (no result: KLF5 inh, aSyn 5UTR inh)
S=c1ncc2[nH]c(=S)[nH]c2[nH]1	none (no result: 697 NFkB inh, KLF5 inh, Mdm2 MdmX PPI, Jurkat NFkB inh, aSyn 5UTR inh)
O=C(Cc1ccccc1)N/N=C/c1cc(Br)cc(Br)c1O	Mdm2 MdmX PPI 59.4 | Mdm2-MdmX conf 73.2 | Full FLuc ctr 43.7
CCCCN(CCCC)C(=S)N/N=C/c1c(C)[nH]n(-c2ccccc2)c1=O	Mdm2 MdmX PPI 84, aSyn 5UTR inh 93 | Mdm2-MdmX conf 78 | Full FLuc ctr 45
O=C(Nc1cc(Cl)ccc1-n1cncn1)c1cc(F)c(F)c(F)c1F	none (no result: KLF5 inh)
COc1cc(C(=O)N2CCN(C(=O)c3cc(-c4ccccc4)n[nH]3)CC2)cc(OC)c1OC	none
CN(c1ccc(OCC(=O)N2CCOCC2)cc1)S(=O)(=O)c1ccc(Cl)cc1	none
O=C(Cn1ncc(Cl)c(Cl)c1=O)N1CCN(S(=O)(=O)c2ccc3ccccc3c2)CC1	Mdm2 MdmX PPI 100 | Mdm2-MdmX conf 100 | Full FLuc ctr 53
CCOc1ccccc1/C=N/NC(=O)c1nnn(-c2nonc2N)c1CN1CCCCCC1	none (no result: KLF5 inh)
COc1ccc(C(CNC(=O)c2oc3cc(C)c(C)cc3c2C)N2CCCCC2)cc1 (centres undefined)	Mdm2 MdmX PPI 51 | Mdm2-MdmX conf inactive
Cc1ccc(NC(=O)c2ccccc2NS(=O)(=O)c2ccc(Cl)s2)cc1S(=O)(=O)N1CCOCC1	Mdm2 MdmX PPI 66 | Mdm2-MdmX conf 45 | Full FLuc ctr 52
Cc1ccc2cc(CN(CC3CCCO3)C(=S)NCc3ccco3)c(=O)[nH]c2c1C (centres undefined)	Mdm2 MdmX PPI 83.1 | Mdm2-MdmX conf 57.7 | Full FLuc ctr 37.2
COc1cccc(C(=O)NCc2ccco2)c1	none
Cc1cc(C)cc(NC(=O)Cn2nnc(C(=O)NCc3ccc4c(c3)OCO4)c2N)c1	Mdm2 MdmX PPI 55 | Mdm2-MdmX conf inactive | Full FLuc ctr 55

High-throughput results deposited in PubChem by several laboratories.
